Structures are written as SMILES. Records with an inconclusive call do not appear. A call without a number means that no potency is given here. Activity calls are given as the source filed them. The call rests on the fitted dose curve; in most records, active means well fitted inhibition curve with a large enough effect; inconclusive means small, poorly fitted or top-dose-only effect; inactive means flat fitted curve, though single readings scatter. Bridge positions count the residues as written; N and C are the ends. Square brackets hold non-standard residues; d marks the D form. Peptide text beside a SMILES is read from it. * marks the point of attachment. Ileψ(thiazoline)Cys = CC[C@H](C)[C@H](N)C1=N[C@H](C(=O)*)CS1; d(aIle) = CC[C@H](C)[C@@H](N)C(=O)O; dOrn = NCCC[C@@H](N)C(=O)O

These results are taken from PubChem BioAssay (NCATS).
Potency means the concentration at half of the fitted maximal effect.

In one assay the test system is Dd2. Description: qHTS profiling for inhibitors of Plasmodium falciparum proliferation (AID 504749). Further: nearly all actives have a fitted effect of over 60% in size. The settings on record: P. falciparum in erythrocytes, SYBR Green DNA, 72 h; series mostly up to 12.8 µM. An outline of the steps:
(§1)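 SYBR Green fluorescence of parasite DNA, read after lysis and overnight dark incubation, measured growth over 72 h in erythrocyte culture at 0.3% parasitemia and 2.5% hematocrit. Data normalised to DMSO and 0.29 uM artemisinin, with plate-drift correction.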
On the technique in general: qHTS replaces the single test concentration by a dilution series.
Regarding `Clc1ccc([C@H](Cn2ccnc2)OCc2c(Cl)cccc2Cl)c(Cl)c1`, the Potency is 3.55 µM (active).

On to `C[C@@H](CNC1CCCCC1)OC(=O)c1ccccc1`, for which the Potency was 4.47 µM (active).

As to `CC[C@H](CO)NCCN[C@@H](CC)CO`, the Potency result was “inactive”.

In the next assay the test system is ECU. The assay is described as above. The settings on record: P. falciparum in erythrocytes, SYBR Green DNA, 72 h; series mostly up to 12.8 µM. In outline:
as §1
Consider `CN1CCO[C@H](c2ccccc2)c2ccccc2C1`, for which the Potency entry was “inactive”.

`C[C@H](CCC(=O)O)[C@H]1CC[C@@H]2[C@@H]3[C@@H](O)C[C@H]4C[C@@H](O)CC[C@@]4(C)[C@H]3CC[C@@]21C`: the Potency entry was “inactive”.

Turning to `CN(C/C=C\c1ccccc1)Cc1cccc2ccccc12`, the Potency entry was “inactive”.

`CCN(CCCCOC(=O)c1ccc(OC)c(OC)c1)[C@@H](C)Cc1ccc(OC)cc1`: the Potency entry was “inactive”.

As to `C[C@H](C(=O)O)c1cccc(Oc2ccccc2)c1`, the Potency entry was “inactive”.

For `CC1(C)[C@@H](OC(=O)CCC(=O)O)CC[C@@]2(C)[C@H]1CC[C@@]1(C)[C@H]2C(=O)C=C2[C@H]3C[C@](C)(C(=O)O)CC[C@]3(C)CC[C@@]21C`, the Potency result was “inactive”.

In the case of `CCOC(=O)O[C@@H](C)OC(=O)[C@@H]1N2C(=O)[C@@H](NC(=O)[C@@H](N)c3ccccc3)[C@H]2SC1(C)C`, the Potency result is “inactive”.

Turning to `Cc1ccsc1/C=C\C1=NCCCN1C`, the Potency result is “inactive”.

As for `C#C[C@]1(O)CC[C@@H]2[C@H]3CCC4=CCCC[C@@H]4[C@@H]3CC[C@@]21C`, the Potency result was “inactive”.

As to `CC[C@H](C)[C@H](N)C1=N[C@H](C(=O)N[C@@H](CC(C)C)C(=O)N[C@@H](CCC(=O)O)C(=O)N[C@@H](C(=O)N[C@H]2CCCCNC(=O)[C@@H](CC(N)=O)NC(=O)[C@@H](CC(=O)O)NC(=O)[C@@H](Cc3cnc[nH]3)NC(=O)[C@@H](Cc3ccccc3)NC(=O)[C@@H]([C@@H](C)CC)NC(=O)[C@@H](CCCN)NC2=O)[C@@H](C)CC)CS1` ({Ileψ(thiazoline)Cys}-LE[d(aIle)]K[dOrn][d(aIle)][dF][dH][dD][dN]; lactam 4-C), the Potency entry is “inactive”.

For `O=C(O)COCCN1CCN([C@@H](c2ccccc2)c2ccc(Cl)cc2)CC1`, the Potency entry is “inactive”.

On to `CCN(CC)CCOC(=O)[C@@H](Cc1cccc2ccccc12)C[C@@H]1CCCO1`, for which the Potency entry was “inactive”.

As to `Clc1ccc([C@H](Cn2ccnc2)OCc2c(Cl)cccc2Cl)c(Cl)c1`, the Potency is 1.78 µM (active).

In the next assay the test system is FAB9. The description is as above. The settings on record: P. falciparum in erythrocytes, SYBR Green DNA, 72 h; series mostly up to 12.8 µM. In outline: as §1
Regarding `CN1CCO[C@H](c2ccccc2)c2ccccc2C1`, the Potency result was “inactive”.

As to `C[C@H](CCC(=O)O)[C@H]1CC[C@@H]2[C@@H]3[C@@H](O)C[C@H]4C[C@@H](O)CC[C@@]4(C)[C@H]3CC[C@@]21C`, the Potency result was “inactive”.

On to `CN(C/C=C\c1ccccc1)Cc1cccc2ccccc12`, for which the Potency entry is “inactive”.

As for `CCN(CCCCOC(=O)c1ccc(OC)c(OC)c1)[C@@H](C)Cc1ccc(OC)cc1`, the Potency entry was “inactive”.

`C[C@H](C(=O)O)c1cccc(Oc2ccccc2)c1`: the Potency result was “inactive”.

For `CC1(C)[C@@H](OC(=O)CCC(=O)O)CC[C@@]2(C)[C@H]1CC[C@@]1(C)[C@H]2C(=O)C=C2[C@H]3C[C@](C)(C(=O)O)CC[C@]3(C)CC[C@@]21C`, the Potency result is “inactive”.

Regarding `CCOC(=O)O[C@@H](C)OC(=O)[C@@H]1N2C(=O)[C@@H](NC(=O)[C@@H](N)c3ccccc3)[C@H]2SC1(C)C`, the Potency result is “inactive”.

Consider `Cc1ccsc1/C=C\C1=NCCCN1C`, for which the Potency entry was “inactive”.

`Cc1cccc(CN2CCN([C@@H](c3ccccc3)c3ccc(Cl)cc3)CC2)c1`: the Potency result is “inactive”.

Take `C#C[C@]1(O)CC[C@@H]2[C@H]3CCC4=CCCC[C@@H]4[C@@H]3CC[C@@]21C`: the Potency entry is “inactive”.

On to `CC[C@H](C)[C@H](N)C1=N[C@H](C(=O)N[C@@H](CC(C)C)C(=O)N[C@@H](CCC(=O)O)C(=O)N[C@@H](C(=O)N[C@H]2CCCCNC(=O)[C@@H](CC(N)=O)NC(=O)[C@@H](CC(=O)O)NC(=O)[C@@H](Cc3cnc[nH]3)NC(=O)[C@@H](Cc3ccccc3)NC(=O)[C@@H]([C@@H](C)CC)NC(=O)[C@@H](CCCN)NC2=O)[C@@H](C)CC)CS1` ({Ileψ(thiazoline)Cys}-LE[d(aIle)]K[dOrn][d(aIle)][dF][dH][dD][dN]; lactam 4-C), for which the Potency entry is “inactive”.

As for `O=C(O)COCCN1CCN([C@@H](c2ccccc2)c2ccc(Cl)cc2)CC1`, the Potency result was “inactive”.

In the case of `CCN(CC)CCOC(=O)[C@@H](Cc1cccc2ccccc12)C[C@@H]1CCCO1`, the Potency result was “inactive”.

As for `CC[C@H](CO)NCCN[C@@H](CC)CO`, the Potency result was “inactive”.

The test system of another assay is GB4. The description is as above. The settings on record: P. falciparum in erythrocytes, SYBR Green DNA, 72 h; series mostly up to 12.8 µM. In outline: as §1
Turning to `C[C@H](CCC(=O)O)[C@H]1CC[C@@H]2[C@@H]3[C@@H](O)C[C@H]4C[C@@H](O)CC[C@@]4(C)[C@H]3CC[C@@]21C`, the Potency entry is “inactive”.

Turning to `CCN(CCCCOC(=O)c1ccc(OC)c(OC)c1)[C@@H](C)Cc1ccc(OC)cc1`, the Potency entry was “inactive”.

For the compound `C[C@H](C(=O)O)c1cccc(Oc2ccccc2)c1`, the Potency result was “inactive”.

`CC1(C)[C@@H](OC(=O)CCC(=O)O)CC[C@@]2(C)[C@H]1CC[C@@]1(C)[C@H]2C(=O)C=C2[C@H]3C[C@](C)(C(=O)O)CC[C@]3(C)CC[C@@]21C`: the Potency result was “inactive”.

Take `CCOC(=O)O[C@@H](C)OC(=O)[C@@H]1N2C(=O)[C@@H](NC(=O)[C@@H](N)c3ccccc3)[C@H]2SC1(C)C`: the Potency entry is “inactive”.

In the case of `Cc1ccsc1/C=C\C1=NCCCN1C`, the Potency result was “inactive”.

`C#C[C@]1(O)CC[C@@H]2[C@H]3CCC4=CCCC[C@@H]4[C@@H]3CC[C@@]21C`: the Potency result is “inactive”.

For the compound `CC[C@H](C)[C@H](N)C1=N[C@H](C(=O)N[C@@H](CC(C)C)C(=O)N[C@@H](CCC(=O)O)C(=O)N[C@@H](C(=O)N[C@H]2CCCCNC(=O)[C@@H](CC(N)=O)NC(=O)[C@@H](CC(=O)O)NC(=O)[C@@H](Cc3cnc[nH]3)NC(=O)[C@@H](Cc3ccccc3)NC(=O)[C@@H]([C@@H](C)CC)NC(=O)[C@@H](CCCN)NC2=O)[C@@H](C)CC)CS1` ({Ileψ(thiazoline)Cys}-LE[d(aIle)]K[dOrn][d(aIle)][dF][dH][dD][dN]; lactam 4-C), the Potency result is “inactive”.

For `CCN(CC)CCOC(=O)[C@@H](Cc1cccc2ccccc12)C[C@@H]1CCCO1`, the Potency entry is “inactive”.

Consider `Clc1ccc([C@H](Cn2ccnc2)OCc2c(Cl)cccc2Cl)c(Cl)c1`, for which the Potency is 4.55 µM (active).

On to `C[C@@H](CNC1CCCCC1)OC(=O)c1ccccc1`, for which the Potency was 4.55 µM (active).

`CC[C@H](CO)NCCN[C@@H](CC)CO`: the Potency result is “inactive”.
